The values that follow come from PubChem BioAssay AID624125 (The Scripps Research Institute Molecular Screening Center, 2012).

Among all 360,000 compounds or so, about 2,600 (0.72%) were called active.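 Rule for the calls: active = inhibition above its plate's cutoff, the mean inhibition of sample wells plus 3 SD (cut at about 27% in these data); inactive = the rest.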 Shown is part of a subset that was picked to be rich in actives.

Sequence of Muscarinic acetylcholine receptor M4 (Homo sapiens) (P08173 whole entry, looked up): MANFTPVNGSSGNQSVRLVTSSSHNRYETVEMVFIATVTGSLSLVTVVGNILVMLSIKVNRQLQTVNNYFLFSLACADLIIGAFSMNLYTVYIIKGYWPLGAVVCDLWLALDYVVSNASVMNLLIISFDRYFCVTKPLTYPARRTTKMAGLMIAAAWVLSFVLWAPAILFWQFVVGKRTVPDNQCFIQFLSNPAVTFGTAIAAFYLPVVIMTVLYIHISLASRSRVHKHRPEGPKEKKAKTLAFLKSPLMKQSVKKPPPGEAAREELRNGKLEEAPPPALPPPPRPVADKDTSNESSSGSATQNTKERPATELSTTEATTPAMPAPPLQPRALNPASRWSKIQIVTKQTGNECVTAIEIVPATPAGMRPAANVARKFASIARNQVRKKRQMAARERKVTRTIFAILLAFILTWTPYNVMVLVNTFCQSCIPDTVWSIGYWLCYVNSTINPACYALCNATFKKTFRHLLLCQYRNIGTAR

This assay has as its target Muscarinic acetylcholine receptor M4 (Homo sapiens) (UniProt P08173). The assay is described as follows: CHRM4 blockers of acetylcholine calcium response – CHO cells, Fluo-8 calcium fluorescence, primary screen (AID 624125).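 Note: 0% = acetylcholine EC80 with DMSO and 100% = DMSO without agonist.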 As to conditions: CHO-hM4 cells, ACh EC80, Fluo-8 calcium fluorescence; at 3 µM; hits give high values.
As for `COc1cc(OC)c2ccc(=O)oc2c1C(CCN1CCN(c2ccccc2)CC1)c1ccc2c(c1)OCO2` (stereo not drawn), the inhibition (as a rule, the drop in the measured response relative to a control, in per cent) was 4.01% (inactive).

Consider `CN(CCN1CCOCC1)Cc1nc(-c2ccc3c(c2)OCO3)no1`, for which the inhibition was 8.12% (inactive).

Turning to `NS(=O)(=O)c1ccc(CCNC(=O)c2ccc([N+](=O)[O-])cc2[N+](=O)[O-])cc1`, the inhibition is 5.77% (inactive).

Regarding `CC1O[C@@H](OC2C(O)C(C)O[C@H](OC(=O)[C@]34CCC(C)(C)C[C@H]3C3=CCC5[C@@]6(C)CC(O)C(O[C@@H]7OC(CO)C(O)[C@@H](O)[C@@H]7O)[C@@](C)(C(=O)O)C6CC[C@@]5(C)[C@]3(CO)CC4)C2O[C@H]2OC(C)[C@@H](O[C@@H]3OCC(O[C@@H]4OC(CO)C(O)[C@H](O)C4O)[C@@H](O)[C@@H]3O)[C@H](O)C2O)C(O)C(O)C1O` (stereo partly drawn), the inhibition was 4.49% (inactive).

On to `Cc1ccc(C(=O)N(CN2CCCC2=O)c2ccc(F)cc2)cc1`, for which the inhibition was 6.56% (inactive).

For the compound `C[C@H]1[C@H]2c3nc4ccccc4n3C[C@H]1ON2C1CCCCC1`, the inhibition was -2.5% (inactive).

Take `Cc1ccc(S(=O)(=O)N2CCCCC2)cc1NC(=O)CCNC(=O)c1ccccc1Cl`: the inhibition was -5.04% (inactive).

`C[N+]1(CC(O)COc2ccccc2)CCN(C(=O)c2ccc([N+](=O)[O-])cc2)CC1` (stereo not drawn): the inhibition was -5.14% (inactive).

As for `COc1ccc(S(=O)(=O)N(C)C[C@H]2Oc3ccc(NS(=O)(=O)c4cccs4)cc3CC(=O)N([C@H](C)CO)C[C@H]2C)cc1`, the inhibition was 5.37% (inactive).

Consider `Cc1sc2ncnc(N3CCC(C(=O)Nc4nc5ccc(Cl)cc5s4)CC3)c2c1C`, for which the inhibition was -9.33% (inactive).

In the case of `CCCCNC(=O)CSc1nc2ccc(NC(=O)CSc3nnc(N)s3)cc2s1`, the inhibition is 4.39% (inactive).

With `COC(=O)c1ccc2nc(-c3ccccc3)c(Cc3ccc(OC)cc3C)n2c1`, the inhibition was 11.4% (inactive).

For the compound `CN1CCN(C(=O)N2c3ccccc3CCc3ccccc32)CC1`, the inhibition was 51% (active).

Regarding `Cc1ccc(S(=O)(=O)N(CC(=O)NCCSC2CCCCC2)c2ccccc2F)cc1`, the inhibition was -2.75% (inactive).

For `CN(Cc1cccnc1)C(=O)c1cc(COc2ccc3ncccc3c2)on1`, the inhibition is 44.2% (active).

In the case of `COc1ccc(CN2CCCC(C(=O)c3ccc(Cl)cc3)C2)cc1Cn1cncn1` (stereo not drawn), the inhibition is 38.6% (active).

On to `Cc1cc(=O)[nH]c(Nc2cccc(Br)c2)n1`, for which the inhibition was 4.17% (inactive).

Turning to `OC(C#CCN1CCOCC1)(c1ccccc1)C1CCCCC1` (stereo not drawn), the inhibition was 10.4% (inactive).

For the compound `CC(=O)N1CCCc2cc(S(=O)(=O)N3CCCC(C(=O)N4CCN(c5cccc(Cl)c5)CC4)C3)ccc21` (stereo not drawn), the inhibition is 43.8% (active).

As for `COc1cc(/C=C2\SC(=O)NC2=O)ccc1OCc1ccc(Cl)nc1`, the inhibition was -5.37% (inactive).

Turning to `COc1cc(SC#N)ccc1N=Cc1c(C)[nH]n(-c2ccc(C)cc2)c1=O`, the inhibition is 39.7% (active).

Consider `COc1ccc(-c2onc3ccc(C(C)=O)cc23)cc1`, for which the inhibition is -10.7% (inactive).

Regarding `CN(CCc1ccccn1)C(=O)c1ccc(OC2CCN(Cc3ccccn3)CC2)cc1`, the inhibition is 10.3% (inactive).

`Cc1cc2cc(CNC(=O)c3ccc(S(=O)(=O)N4CCOCC4)cc3)ccc2[nH]1`: the inhibition was 28.9% (active).

Consider `O=C(CSc1ccc(-c2ccccn2)nn1)Nc1ccccc1`, for which the inhibition is 5.15% (inactive).

Consider `O=C(N[C@@H](Cc1ccccc1)C(=O)OCc1ccccc1)c1nc[nH]c1C(=O)N[C@@H](Cc1ccccc1)C(=O)OCc1ccccc1`, for which the inhibition was 2.96% (inactive).

Take `Cc1c(Cl)cccc1NC(=O)CSc1ccc(-c2cccnc2)nn1`: the inhibition is 4.65% (inactive).

Consider `C=C(C)c1cccc(C(C)(C)NC(=O)N2CCN(c3ncccn3)CC2)c1`, for which the inhibition was 6.08% (inactive).

In the case of `COc1cc(NC(=S)NNC(=O)CC(C)C)c(OC)cc1Cl`, the inhibition is -7.19% (inactive).

Take `O=C1C=C(c2ccc(Cl)cc2)C(=O)N1Nc1ccccc1`: the inhibition was 32% (active).

For `CS(=O)(=O)c1ccc(C(=O)NNC(=O)c2cccs2)cc1`, the inhibition is 0.8% (inactive).

For the compound `CC1(C)C2CC[C@]3(C)C(CC=C4[C@@H]5C[C@@](C)(CO)CC[C@]5(C(=O)O)CC[C@]43C)[C@@]2(C)CC[C@@H]1O` (stereo partly drawn), the inhibition is 45.8% (active).

Turning to `Cc1cccc(CSc2ccc(-c3cccs3)nn2)c1`, the inhibition was -4.51% (inactive).

As to `COc1ccc(S(=O)(=O)N2CCCC(C(=O)N3CCN(C)CC3)C2)cc1C` (stereo not drawn), the inhibition was -3.22% (inactive).

On to `Cc1ccc(CN2CCN(Cc3ccc(OCCO)cc3)CC2CCO)o1` (stereo not drawn), for which the inhibition was 2.78% (inactive).

In the case of `CN(C)c1ccc(CSc2ccccc2)cc1`, the inhibition is -16.2% (inactive).

For `CCCOc1ccccc1C(=O)NCCCC(=O)O`, the inhibition was -1.85% (inactive).

Regarding `CCOC(=O)c1cc(-c2ccccc2C)n(Cc2cc(C)no2)n1`, the inhibition was 4.03% (inactive).

Take `Cc1sc2ncnc(N3CCC(C(=O)Nc4ccc(F)cc4Cl)CC3)c2c1C`: the inhibition was 46.6% (active).

On to `O=C(CN1CCN(Cc2ccccc2)CC1)Nc1ccc(F)c(F)c1`, for which the inhibition was 13% (inactive).

For `ON=C1/C(=N\O)CC2(C/C1=N/O)OCCO2`, the inhibition was 10.7% (inactive).

Regarding `COc1ccc(C(CNCC(=O)Nc2ccccc2F)N(C)C)cc1` (stereo not drawn), the inhibition is -5.27% (inactive).

With `CC1(c2cccc(Br)c2)NC(=O)N(CC(=O)NCCC2=CCCCC2)C1=O` (stereo not drawn), the inhibition is -1.54% (inactive).

As for `CC(=O)N(CC1CCCO1)C1(C(=O)NC2CCCC2)CCCCC1` (stereo not drawn), the inhibition was -5.29% (inactive).

In the case of `CC(=O)c1c(C)[nH]c(C(=O)OCC(=O)Nc2c(C)cccc2C)c1C`, the inhibition is 4.68% (inactive).

In the case of `CCOC(=O)C1CCN(C(=O)Cn2nc(C)c3c(C)n(-c4ccccc4)nc3c2=O)CC1`, the inhibition was 9.38% (inactive).

As to `CCOC(=O)C1Nc2ccc(C(F)(F)F)cc2C2C=CCC12` (stereo not drawn), the inhibition is -1.13% (inactive).

Turning to `O=C(O)C(c1cccs1)C1(O)CCCCC1` (stereo not drawn), the inhibition is 5.22% (inactive).

As to `CC1CN(S(=O)(=O)c2ccccc2)C(C)CN1S(=O)(=O)c1ccccc1` (stereo not drawn), the inhibition is -4.76% (inactive).

Regarding `CN(Cc1ccc(F)cc1Cl)S(=O)(=O)c1cccs1`, the inhibition is -1.2% (inactive).

Turning to `CCOC(=O)c1ccccc1NC(=O)COC(=O)CCC(=O)N1CCOCC1`, the inhibition was 2.73% (inactive).

With `CCCCN(CC(=O)Nc1cccc(S(=O)(=O)N2CCCC2)c1)Cc1nc2ccccc2c(=O)[nH]1`, the inhibition was 15.9% (inactive).

`N/C(=N\OC(=O)CCCC(=O)O)c1ncc(C(F)(F)F)cc1Cl`: the inhibition is 3.64% (inactive).

Consider `COc1ccc(NS(=O)(=O)c2ccc(Oc3c(C#N)cccc3C#N)cc2)cc1`, for which the inhibition was 15% (inactive).

In the case of `CCOC(=O)N1CCN(C(=O)c2cn(C)c3ccc(S(=O)(=O)N4CCCC4)cc3c2=O)CC1`, the inhibition is 58.7% (active).

For `c1ccc2cc3[nH]c(CN4CCCCC4)nc3cc2c1`, the inhibition is -0.37% (inactive).

Consider `COC(=O)c1ccccc1NC(=O)CN(Cc1ccc(Cl)cc1)S(C)(=O)=O`, for which the inhibition is 1.99% (inactive).

`CCCCCCn1c(=O)n2n(c1=O)C[C@]1(OC(=O)NCc3ccc(OC)c(OC)c3)CN(S(=O)(=O)c3ccc(C)cc3)C[C@]1(O)C2`: the inhibition was -8.79% (inactive).

In the case of `O=C(CN1CCc2ccccc21)NC(c1ccccc1)c1ccccc1`, the inhibition was -1.96% (inactive).

With `Cc1ccc(C)c(N2CCN(C(=O)Cn3ncn4cccc4c3=O)CC2)c1`, the inhibition is -6.41% (inactive).

Take `O=C(OC1CC2CC1[C@H]1CCCCN1C2=O)N1CCOCC1` (stereo partly drawn): the inhibition is -3.15% (inactive).

As to `CC1CCN(C(=O)c2ccc(S(=O)(=O)Cc3cc(F)ccc3F)c([N+](=O)[O-])c2)CC1`, the inhibition is -7.53% (inactive).

Take `CCC(=O)c1ccc(OCC(=O)N(CC)CC2COc3ccccc3O2)cc1` (stereo not drawn): the inhibition is -18.3% (inactive).

As for `CCCOCC(O)CC(CC)C(=O)NNC(=S)Nc1ccccc1` (stereo not drawn), the inhibition was -8.64% (inactive).

`CSCCC(NS(=O)(=O)c1ccccc1F)C(=O)N1CC=C(c2ccccc2)CC1` (stereo not drawn): the inhibition was 3.15% (inactive).

In the case of `N=c1c2c3c(sc2ncn1CCCN1CCOCC1)CCCCC3`, the inhibition was 10.8% (inactive).

Consider `CCOc1ccc(NS(=O)(=O)c2ccc(C(=O)NCC(c3ccccc3OC)N3CCCC3)cc2)cc1` (stereo not drawn), for which the inhibition is 40.8% (active).

Regarding `Cc1cc(OCCN2CCCC2)cc(C(C)C)c1`, the inhibition was 33% (active).

In the case of `CCC(C(=O)Nc1ccc(C(C)C)cc1)c1ccccc1` (stereo not drawn), the inhibition is 23.7% (inactive).

Consider `CCc1cc(C(=O)OC)c(NC(=O)CC2Sc3ccc(C(F)(F)F)cc3NC2=O)s1` (stereo not drawn), for which the inhibition was 0.19% (inactive).

In the case of `O=C(CSc1nc2ccccc2o1)N1c2ccccc2Sc2ccc(Cl)cc21`, the inhibition is -3.42% (inactive).

`Cc1ccc(S(=O)(=O)NC[C@H]2O[C@@H](n3cnc4c(N)ncnc43)[C@H](O)[C@@H]2O)s1`: the inhibition was -5.46% (inactive).

Consider `COc1ccc(CN2CCN(Cc3cn(C)nc3-c3ccccc3)CC2CCO)c(C)c1C` (stereo not drawn), for which the inhibition was -2.82% (inactive).

Take `COc1ccc(C(CCN(Cc2ccc(OC)c(OC)c2)C(=O)CCl)c2ccccc2)cc1` (stereo not drawn): the inhibition was -0.52% (inactive).

On to `COCCn1c(SCC(=O)Nc2ccc(F)cc2F)nc2c(c1=O)SCC2`, for which the inhibition is -3.44% (inactive).

In the case of `C=CCC1(CC=C)CCCN1C(=O)c1cc(COc2ccc(-n3cncn3)cc2)on1`, the inhibition is 28.6% (active).

Consider `COc1cccc(OCC(=O)NNC(=O)c2cnccn2)c1`, for which the inhibition was 12.6% (inactive).

For `N/C(=N\OC(=O)Nc1ccc(Cl)c(Cl)c1)c1ncc(C(F)(F)F)cc1Cl`, the inhibition was 27% (active).

Regarding `Cn1c(-c2ccc(C(=O)c3ccccc3)s2)nc2ccccc21`, the inhibition was 1.58% (inactive).

Turning to `COc1ccc(OC)c(/C=N/NC(=O)c2ccc[n+](CC(=O)c3ccccc3)c2)c1`, the inhibition was -5.54% (inactive).

In the case of `CC(C)(C)N(CC#CCC(O)(c1ccccc1)C1CCCC1)CCO` (stereo not drawn), the inhibition is 31.3% (active).

For the compound `CCCCCC(O)(CCN1CCCCC1)c1ccccc1` (stereo not drawn), the inhibition was 98.9% (active).

Take `CCCCSc1nc2c(c(=O)n1CC)SC(C)C2` (stereo not drawn): the inhibition was -22.6% (inactive).

As for `CCOC(=O)C1C(C)C(C(C)(C)C)N(S(=O)(=O)c2ccc(C)cc2)C1c1ccccc1` (stereo not drawn), the inhibition is 37.7% (active).

Consider `O=C(Nc1ccc(F)cc1)C1CCN(C(=O)c2ccc([N+](=O)[O-])cc2)CC1`, for which the inhibition was -7.19% (inactive).

For `CC1CCCN(c2ccc(C(=O)NCCc3ccccc3)cn2)C1` (stereo not drawn), the inhibition was -4.49% (inactive).

With `CCN(CC)CCCC(C)n1c2nc(=O)[nH]c(=O)c-2nc2cc(Cl)ccc21` (stereo not drawn), the inhibition is 38.6% (active).

On to `CN=C1C=C/C(=N/N=c2\ccn(O)cc2C)C=C1C`, for which the inhibition is 11.9% (inactive).
